Screening results (PubChem BioAssay)
EPAC1 antagonist – qHTS for Antagonist of cAMP-regulated guanine nucleotide exchange factor 3 (EPAC1): primary screen. EPAC1 GEF assay, Rap1b-BODIPY-GDP exchange fluorescence. Potency, µM (series often up to 115 µM), inactives show at the top dose activity change, negative = inhibition, usual class: inhibitors. 0.14% of 360,000 active. Rap guanine nucleotide exchange factor 3 (Homo sapiens), O95398;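 note: plate controls were vehicle for no effect and positive control for full effect; nearly all actives have a fitted effect of over 50% in size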
RGS4 inh – Inhibitors of Regulator of G Protein Signaling (RGS) 4: qHTS. Regulator of G-protein signaling 4 (Homo sapiens), P49798. Transcreener GDP fluorescence polarization, RGS4-accelerated GTP hydrolysis. Potency, µM (top dose mostly 114 µM), for inactives: top-dose activity change, negative = inhibition, hits mostly inhibitors. 0.039% of 390,000 active; note: % is set by controls: 0 for no effect and ±100 for the full control effect; nearly all actives have a fitted effect of over 75% in size
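MLSMR compounds (23 nl, pin-transferred) preincubated 10 min at room temperature with a 500nM (2x) first reagent, then RGS4 at 900nM (2x) plus Transcreener GDP mix added; fluorescence polarization (620/688 nm) read before and after 90 min at 30 °C.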
EPAC2 ag – qHTS for Agonist of cAMP-regulated guanine nucleotide exchange factor 4 (EPAC2): primary screen; Potency, µM (top dose mostly 154 µM), inactives show top-dose activation, actives largely listed as activators; Rap guanine nucleotide exchange factor 4 (Homo sapiens), Q8WZA2; EPAC2 activation, biochemical qHTS; response scale: 100% = 6.5 mM cAMP response; 0.079% of 360,000 active; note: nearly all actives have a fitted effect of over 50% in size
Target sequence (Q8WZA2 whole entry, looked up): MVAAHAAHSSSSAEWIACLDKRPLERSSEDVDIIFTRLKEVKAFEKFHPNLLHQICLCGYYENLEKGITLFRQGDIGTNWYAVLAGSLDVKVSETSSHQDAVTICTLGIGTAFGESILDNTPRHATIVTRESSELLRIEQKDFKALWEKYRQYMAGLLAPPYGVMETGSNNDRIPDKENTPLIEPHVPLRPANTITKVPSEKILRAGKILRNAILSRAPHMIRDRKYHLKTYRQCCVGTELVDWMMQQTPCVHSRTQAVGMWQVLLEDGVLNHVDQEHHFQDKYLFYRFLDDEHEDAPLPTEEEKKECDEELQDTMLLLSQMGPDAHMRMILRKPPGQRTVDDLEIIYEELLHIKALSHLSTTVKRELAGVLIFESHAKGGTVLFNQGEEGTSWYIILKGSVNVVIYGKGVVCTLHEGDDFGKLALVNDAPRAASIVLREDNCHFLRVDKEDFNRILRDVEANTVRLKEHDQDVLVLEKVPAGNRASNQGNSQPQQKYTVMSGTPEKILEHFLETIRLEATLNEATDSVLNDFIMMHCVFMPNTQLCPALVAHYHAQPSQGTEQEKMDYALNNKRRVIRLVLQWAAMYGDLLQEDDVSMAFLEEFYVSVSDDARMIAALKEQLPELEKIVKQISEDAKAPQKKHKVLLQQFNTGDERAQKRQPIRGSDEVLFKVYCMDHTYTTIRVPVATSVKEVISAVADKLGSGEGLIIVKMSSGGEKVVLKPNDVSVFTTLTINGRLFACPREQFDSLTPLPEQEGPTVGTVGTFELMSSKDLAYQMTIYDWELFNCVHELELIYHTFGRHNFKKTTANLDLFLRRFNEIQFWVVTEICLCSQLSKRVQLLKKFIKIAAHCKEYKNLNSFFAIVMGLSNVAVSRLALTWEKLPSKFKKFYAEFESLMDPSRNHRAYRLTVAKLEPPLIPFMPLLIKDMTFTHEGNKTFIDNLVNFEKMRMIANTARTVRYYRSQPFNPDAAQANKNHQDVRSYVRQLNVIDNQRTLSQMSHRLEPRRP
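Compounds were added across a concentration range to EPAC2 (100 nM), RAP1B-BODIPY-GDP (250 nM) and GDP (50 uM). After 5 min at room temperature, fluorescence was recorded at 5-min intervals for 30 min.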
EPAC2 antag – qHTS for Antagonist of cAMP-regulated guanine nucleotide exchange factor 2 (EPAC2): primary screen; AID 720708, 2013; 0.18% of 360,000 active; EPAC2 GEF exchange of Rap1B-BODIPY-GDP, fluorescence; Rap guanine nucleotide exchange factor 4 (Homo sapiens), Q8WZA2; Potency, µM (highest dose often 114 µM), for inactives: at the highest dose activity, negative = inhibition, hits mostly inhibitors; note: % is set by controls: 0 for no effect and ±100 for the full control effect; nearly all actives have a fitted effect of over 45% in size
EPAC1 agonist – qHTS for Agonist of cAMP-regulated guanine nucleotide exchange factor 3 (EPAC1): primary screen; EPAC1 agonist qHTS, biochemical assay; response scale: 100% = response to 6.5 mM cAMP; Rap guanine nucleotide exchange factor 3 (Homo sapiens), O95398; AID 720707, 2013; 0.073% of 360,000 active; Potency, µM (doses to about 154 µM), inactives show top-dose activation, actives largely listed as activators; note: nearly all actives have a fitted effect of over 60% in size
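Compounds were pinned as a concentration titration into mixtures of EPAC1 (100 nM), BODIPY-GDP-loaded Rap1B (250 nM) and GDP (50 uM). After 5 min at room temperature, fluorescence was followed for 30 min; activity was scaled to 6.5 mM cAMP.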
BRCA1 expr act – qHTS Assay to Identify Small Molecule Activators of BRCA1 Expression; MCF7-BRCA1-FFLuc reporter, luminescence, 48 h; response scale: scaled: vehicle 0%, 10 µM genistein 100%; Potency, µM (doses to about 46.1 µM), for inactives: at the top dose activation, usual class: activators; 1.1% of 380,000 active; AID 624202, 2012; note: nearly all actives have a fitted effect of over 80% in size
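Cells: MCF7-BRCA1-FFLuc, 2000/well. Exposure: 48 h, 37 °C, 5% CO2. Read: luminescence, 15 min post-substrate. Controls: genistein 10 microM (maximal activation), DMSO (neutral).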
An asterisk follows results filed as active; i = inactive; ? = inconclusive; / = not tested or not shown; [ ] = another dose, or the depositor's remark. Only some compounds are listed: those with a hit (about 1.3% of all), similar ones and a draw of the others. Calls come from the whole dose curve; as a rule, active = well fitted curve in the direction sought with a large enough effect; inconclusive = small, poorly fitted or top-dose-only effect, or another doubt; inactive = no such curve, though single readings can be large; an effect the other way counts as inactive or inconclusive. Potency is the fitted concentration of half-maximal effect.

SMILES	EPAC1 antagonist	RGS4 inh	EPAC2 ag	EPAC2 antag	EPAC1 agonist	BRCA1 expr act
CN(C)/C=C1\C(=O)N(c2ccc(Cl)cc2)CS1(=O)=O	0.0%	15.8%	2.1%	2.3%	0.0%	7.94µM*
CC(=O)[C@H](CC(C)C)NC(=O)[C@@H](CC(C)C)NC(=O)[C@H](CC(C)C)NC(=O)OCc1ccccc1	/	8.44µM*	/	/	/	/
COc1ccccc1OCC(=O)Nc1cccc(S(=O)(=O)NC2=NCCCCC2)c1	-15.6%	11.3%	5.5%	3.8%	?	0.2%
Cc1ccc(C(=O)N2CCN=C2SCc2ccc([N+](=O)[O-])cc2)cc1	-0.4%	-7.0%	13.2%	-7.7%	9.3%	-38.6%
Cc1c(Br)c(O)c(Br)c(O)c1/C=N/n1c(-c2ccccc2)n[nH]c1=S	56.2µM*	?	9.1%	-12.9%	4.2%	-5.2%
COc1cccc(/C=C/c2ccncc2)c1OC	-3.9%	33.2%	-0.2%	5.8%	5.1%	3.1%
Cc1c2ccccc2nc2c(F)c(N(C)C)c(F)c(F)c12	25.4%	-24.3%	22.6%	9.3%	22.0%	12.6µM*
CCC(C)NC(=O)c1cc2cc(S(=O)(=O)N3CCCCC3)ccc2n1C (configuration not stated)	/	-21.5%	/	/	/	/
Fc1ccc(CSc2nnc(-c3ccccn3)o2)cc1	-14.4%	-18.1%	3.4%	1.8%	-0.1%	3.98µM*
CC(=O)c1sc(NC(=O)c2ccccc2C)nc1C	4.0%	-2.2%	3.3%	12.8%	-1.4%	12.6µM*
CCCCN1C(=O)C(=O)N(CC(=O)N2CCN(c3ccccc3)CC2)C1=O	-2.8%	-6.3%	-6.3%	0.5%	7.4%	6.7%
O=C(COC(=O)c1ccc(F)cc1Cl)NCc1ccco1	-23.0%	6.5%	6.0%	1.1%	9.0%	0.1%
CCOc1ccc(N/C(C)=C\C(=O)c2ccc3c(c2)OCCO3)cc1	-24.3%	25.6%	25.9%	-3.1%	9.8%	12.6µM*
O=C(NCCc1ccccc1)c1ccc(Cl)c([N+](=O)[O-])c1	5.9%	-0.4%	8.4%	1.1%	1.5%	3.98µM*
COc1ccccc1OCC(=O)Nc1ccc(S(=O)(=O)Nc2cc(C)on2)cc1	-4.3%	-12.6%	4.3%	-9.2%	11.5%	-9.4%
N#C/C(=C/c1ccncc1)c1nc2ccccc2s1	1.9%	?	0.0%	12.7%	-9.2%	-6.3%
O=C(CSc1ccccc1)Nc1ccccc1C(=O)O	5.4%	11.5%	10.5%	-0.9%	6.9%	?
CCc1ccc2c(c1)C1(SC(NC(C)=O)=NN1C(C)=O)C(=O)N2C(C)C (configuration not stated)	2.0%	4.0%	4.4%	-1.0%	1.6%	-0.6%
Clc1ccc(-c2cc(CSc3ccccc3)on2)cc1	-27.6%	1.1%	-3.6%	5.2%	4.0%	3.55µM*
CCOC(=O)c1cnc(SCc2ccc(C(C)(C)C)cc2)nc1N	6.0%	-24.9%	2.5%	3.9%	-1.1%	?
Cc1ccc(OCC(=O)NC(=S)Nc2cccc(NC(=O)c3ccccc3Cl)c2)cc1	-0.4%	-39.4%	15.8%	17.9%	1.0%	3.7%
COc1cc(/C=C(\C#N)C(=O)Nc2nnc(C(F)(F)F)s2)ccc1OCc1ccc(C(F)(F)F)cc1C(F)(F)F	/	18.9µM*	/	/	/	/
O=C(NCc1ccc2c(c1)OCO2)Nc1ccc(Cl)cc1	0.8%	?	10.3%	3.9%	2.7%	11.2µM*
C#CCCc1cscc1/C=[N+](\[O-])c1ccc(C(=O)OCC)cc1	-8.0%	?	1.5%	15.2%	-13.4%	6.31µM*
N=c1sccn1CC(=O)N1CCc2ccccc21	9.4%	4.6%	4.4%	-2.1%	-1.4%	-21.2%
SMILES	EPAC1 antagonist	RGS4 inh	EPAC2 ag	EPAC2 antag	EPAC1 agonist	BRCA1 expr act
O=C(NC(=S)Nc1nc2c(s1)CCCC2)c1ccccc1	-0.7%	-2.3%	17.7%	3.4%	8.7%	27.8%
CCCCc1nc2cc(C(=O)N3CCC(O)CC3)ccc2o1	-4.3%	-1.1%	3.5%	-9.6%	-9.6%	3.55µM*
O=C(c1ccc2c3n(nc2c1)-c1ccccc1CO3)N1CCOCC1	-0.4%	4.3%	2.3%	4.0%	-17.0%	?
COc1ccc(-c2ccc(C(=O)Nc3cccc(Oc4ccccc4)c3)c3occc23)c(C)c1	-10.0%	/	10.6%	5.4%	-14.5%	-6.7%
CSc1ccc(/C=C/c2ccnc3ccccc23)cc1	/	/	/	/	/	4.47µM*
COc1cccc(CCNC(=O)c2ccc(C#N)cc2)c1	5.2%	-10.5%	12.8%	-5.1%	-5.4%	52.9%
O=C(COC(=O)C1(c2ccccc2F)CCCC1)Nc1ncc(C(F)(F)F)cc1Cl	-9.3%	-20.6%	6.0%	4.7%	-4.6%	-9.1%
O=C(/C=C/c1ccccc1)Nc1ccc(Cl)cn1	23.0%	-17.8%	1.6%	3.7%	-0.7%	3.55µM*
COc1cccc(C(=O)Nc2ccc(F)cc2F)c1	3.2%	-27.6%	3.5%	11.3%	-12.8%	?
Cc1cnc(C(=O)OCC(=O)NCc2ccccc2)cn1	-0.2%	-4.1%	-2.5%	7.4%	4.0%	4.0%
Nn1c(SCc2ccccc2)nc2ccccc21	7.3%	-4.1%	4.8%	14.2%	-3.6%	3.16µM*
COc1cccc(NC(=S)NCc2cccs2)c1	15.7%	-19.5%	19.1%	27.2%	-5.9%	75.0%
COc1cc(/C=C(\C#N)C(=O)Nc2cccc(C(=O)O)c2)ccc1OCc1ccc(C)cc1	-25.0%	?	3.7%	-23.9%	2.6%	5.01µM*
CCC(C)(C)C1CCc2c(sc(NC(=O)c3ccccc3C(=O)O)c2C#N)C1 (configuration not stated)	79.4µM*	-41.6%	1.8%	-15.5%	-7.9%	-4.6%
CC(C)(CNC(=O)c1ccc(Br)o1)N1CCOCC1	21.3%	4.9%	2.4%	-1.0%	3.7%	-4.4%
O=C(/C=C/c1ccco1)Nc1nc(-c2ccccc2)cs1	-4.4%	-5.1%	5.5%	-0.2%	7.8%	8.91µM*
